The structures appear in SMILES notation. Hit rate of the full screen: of about 330,000 compounds, about 1,900 (0.58%) were called active. Roughly 4% stayed inconclusive and do not appear here. Rule as the data show it: inconclusive = inhibition above about 70% without an active follow-up result; inactive = below that. Only a sample is shown. Potency and affinity values are given separately.

A word on the inhibition: it is the change of the read-out against control, counted positive when it falls.

The nature of the experiment: M. tuberculosis growth inhibition, HTS (AID 449762).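 Also: bacterial growth assessed after seven days of incubation.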 To be noted: M. tuberculosis H37Rv growth inhibition, 7H9 media; at 25 µM; active compounds read high.
In the case of `O=C(COC(=O)c1cc(=O)[nH]c2ccccc12)NC(=O)c1ccccc1`, the inhibition was -1.53% (inactive).

As to `COc1ccc(Nc2nc(CC(C)=O)ns2)cc1OC`, the inhibition was -2.22% (inactive).

For `O=C1CN(C(=O)CN2C(=O)NC(c3ccccc3)(c3ccccc3)C2=O)c2ccccc2N1`, the inhibition is -4.74% (inactive).

`CC(=O)N1CCN(C(=O)c2ccc(-c3cccc(C(F)(F)F)c3)o2)CC1`: the inhibition was -1.68% (inactive).

With `O=C(c1ccc(-c2cccc(C(F)(F)F)c2)o1)N1CCCCCCC1`, the inhibition was 4.53% (inactive).

`CCCCS(=O)(=O)N1CCC(C(=O)Oc2ccccc2OC)CC1`: the inhibition is 28.5% (inactive).

As for `Cc1ccc(C(C(=O)Nc2ccc3c(c2)OCO3)N(C)C(=O)Cc2c[nH]c3ccccc23)cc1` (centres undefined), the inhibition is -1.34% (inactive).

As to `C/C(=C\C(=S)Nc1ccccc1)Nc1ccccc1`, the inhibition is 3.81% (inactive).

Take `C/C(=C\C(=S)Nc1ccccc1)Nc1cccc2ccccc12`: the inhibition was 64.1% (inactive).

As to `O=C(CC1CCCCC1)NCCCN1CCOCC1`, the inhibition is -0.7% (inactive).

`O=C(CSc1nc2[nH]c(=O)cc(O)c2s1)Nc1ccc(Br)cc1`: the inhibition is -3.77% (inactive).

With `CC(=O)N1CCc2cc(Br)cc(S(=O)(=O)NCC3CCCO3)c21` (centres undefined), the inhibition is 0.13% (inactive).

Turning to `COc1cc2cc(C(=O)N(C)Cc3ccccc3)[nH]c2cc1OC`, the inhibition was 6.88% (inactive).

As to `COCCCn1c(SCc2ccc(OC)cc2)nc2cc(OC)c(OC)cc2c1=N`, the inhibition was -4.77% (inactive).

Consider `COCCCn1c(SCc2ccccc2)nc2cc(OC)c(OC)cc2c1=N`, for which the inhibition was -2.27% (inactive).

As to `O=C(CN1C(=O)NC2(CCCC2)C1=O)OCc1cccc(Br)c1`, the inhibition was -6.4% (inactive).

Take `O=C(NC1CCSc2ccccc21)c1ccccc1F` (centres undefined): the inhibition is 12.7% (inactive).

In the case of `O=C(NC1CCSc2ccccc21)c1ccccc1Cl` (centres undefined), the inhibition is 43.4% (inactive).

Regarding `COc1ccc(OCc2n[nH]c(=S)n2-c2ccc(C)cc2)cc1`, the inhibition is 3.01% (inactive).

With `Cc1cc(=O)[nH]c(N/N=C/c2c(C)nn(-c3ccc(F)cc3)c2Cl)n1`, the inhibition is 0.52% (inactive).

`Cc1ccc(-c2nc(N=Nc3ccc(O)cc3)n[nH]2)cc1`: the inhibition is 4.83% (inactive).

Regarding `Oc1ccc(N=Nc2n[nH]c(-c3ccc(Br)cc3)n2)cc1`, the inhibition was 4.79% (inactive).

Consider `CCC(CO)Oc1cc(NC(=O)c2ccc(N)cc2)c2ncn(C(C)C)c2c1` (centres undefined), for which the inhibition was 4.76% (inactive).

As for `O=[N+]([O-])c1ccc(COc2ccc(-c3[nH]ncc3-c3ccccc3)c(O)c2)cc1`, the inhibition is -2.72% (inactive).

In the case of `COc1ccc(-c2cn[nH]c2-c2ccc(OCc3ccc([N+](=O)[O-])cc3)cc2O)cc1`, the inhibition was 8.94% (inactive).

As to `CCOc1ccc(-c2[nH]ncc2-c2ccccc2)c(O)c1`, the inhibition is 9.38% (inactive).

Consider `COc1ccc(-c2[nH]ncc2-c2ccc(Cl)cc2)c(O)c1`, for which the inhibition is 41.7% (inactive).

For `Cc1cc(N2C(=O)C3CC=CCC3C2=O)cc(C)c1Br` (centres undefined), the inhibition is 4.22% (inactive).

For the compound `CC(=NNC(=O)c1ccc(NS(=O)(=O)c2ccc(Br)cc2)cc1)c1cccnc1`, the inhibition is 9.29% (inactive).

Regarding `CC(C)Cc1nc2sc3c(=O)[nH]cnc3c2c2c1CCCC2`, the inhibition was 1.08% (inactive).

`CCN(CC)C(=O)CNC(=S)N(CCCN1CCOCC1)Cc1cccs1`: the inhibition is 1.2% (inactive).

As for `CCc1cc(-c2[nH]ncc2-c2ccc([N+](=O)[O-])cc2)c(O)cc1OC`, the inhibition was 1.64% (inactive).

On to `CCCn1c(NC(=S)Nc2ccccc2)nc2ccccc21`, for which the inhibition was 2.43% (inactive).

Take `CCCCn1c(NC(=S)Nc2ccccc2)nc2ccccc21`: the inhibition was 2.6% (inactive).

In the case of `CSc1nc2ccsc2c(=O)n1-c1ccccn1`, the inhibition was -2.21% (inactive).

Take `CCn1c(C)nc2cc(C(=O)OCCC(F)(F)F)ccc21`: the inhibition was -1.06% (inactive).

Regarding `CCn1c(C)nc2cc(C(=O)OC)ccc21`, the inhibition was -7.44% (inactive).

In the case of `COc1ccccc1C(=O)NC(CCSC)C(=O)OCC(=O)N1CCCC1=O` (centres undefined), the inhibition was -5.17% (inactive).

Take `COc1ccc(-c2c(C#Cc3ccsc3)c3cc(-c4ccc5cc[nH]c5c4)ccc3n2C)cc1`: the inhibition was -6.96% (inactive).

In the case of `CN(C)CCN(Cc1ccccc1)C(=O)[C@H](Cc1ccccc1)N1C(=O)c2ccccc2C1=O`, the inhibition was -1.93% (inactive).

For `COc1ccc(NC(=O)CSc2nc(SC)ns2)c(OC)c1`, the inhibition was 4.38% (inactive).

With `CSc1nsc(SCC(=O)Nc2ccccc2C(N)=O)n1`, the inhibition is 2.11% (inactive).

For `O=C(O)c1cccc(N2C(=O)/C(=C/c3ccc([N+](=O)[O-])cc3)C=C2c2ccccc2)c1`, the inhibition was 7.59% (inactive).

With `O=C1/C(=C/c2ccc([N+](=O)[O-])cc2)C=C(c2ccccc2)N1c1ccccc1`, the inhibition is 10.5% (inactive).

As to `COc1ccc(-n2c(SCC(=O)N3CCc4ccccc43)nnc2-c2c[nH]c3ccccc23)cc1`, the inhibition was 7.85% (inactive).

In the case of `COc1ccccc1N(CC(=O)NC(C)(C)C)C(=O)CCC(=O)Nc1nccs1`, the inhibition was -0.5% (inactive).

As to `CC1(CCc2ccccc2)NC(=O)N(CC(=O)Nc2ccc(S(N)(=O)=O)cc2)C1=O` (centres undefined), the inhibition is 0.35% (inactive).

For the compound `NC[C@H](Cc1ccccc1)NCCCCC1CCCCC1`, the inhibition is -8.88% (inactive).

Turning to `CNC[C@@H](C)NC[C@@H](Cc1ccccc1)NCCc1ccccc1`, the inhibition was 1.77% (inactive).

Turning to `COc1cccc(NC(=O)COC(=O)c2ccccc2SCC(=O)N2CCCC2)c1`, the inhibition is 5.04% (inactive).

`Cc1cc(=O)[nH]c(Nc2cccc(Cl)c2C)n1`: the inhibition is 1.14% (inactive).

As to `O=C(NS(=O)(=O)c1ccccc1Cl)c1ccc[nH]1`, the inhibition is 2.54% (inactive).

On to `CCOc1ccc(C(C)NC(=O)Cc2ccccc2)cc1OCC` (centres undefined), for which the inhibition is -8.29% (inactive).

Turning to `OCCNc1nc(N2CCN(Cc3ccccc3)CC2)nc2ccccc12`, the inhibition is 5.92% (inactive).

Take `OCCN1CCN(c2nc(NCc3ccco3)c3ccccc3n2)CC1`: the inhibition is -0.19% (inactive).

As to `CCc1cccc(CC)c1NC(=O)CSc1nc2ccc(N3C(=O)C4C(C3=O)[C@H]3C=C[C@@H]4C3)cc2s1` (some centres undefined), the inhibition is -9.69% (inactive).

Regarding `CCc1cccc(CC)c1NC(=O)CSc1nc2ccc(N3C(=O)C4C5C=CC(C5)C4C3=O)cc2s1` (centres undefined), the inhibition is -11% (inactive).

`COc1cc(C(=O)Nc2cccc(S(=O)(=O)NCc3ccco3)c2)cc(OC)c1OC`: the inhibition was 0.68% (inactive).

With `COc1ccc(CCC(C)NC(=O)CCc2ccccc2)c(OC)c1` (centres undefined), the inhibition was 4.05% (inactive).

With `COc1cc(/C=N/NC(=O)c2cc3ccccc3cc2O)ccc1OCCN1CCCCC1`, the inhibition was 9.28% (inactive).

Regarding `COc1cc(/C=N/NC(=O)c2csc3c2CCCC3)ccc1OCCN1CCOCC1`, the inhibition was -0.72% (inactive).

On to `COc1ccccc1CNC(=O)CN1CCN(S(=O)(=O)c2cccs2)CC1`, for which the inhibition was -5.5% (inactive).

Consider `CSCCC(NS(=O)(=O)c1ccc(Cl)cc1)C(=O)OCC(=O)NC1CCCCC1` (centres undefined), for which the inhibition is 1.43% (inactive).

For the compound `COc1ccc(NC2=NC(C)(C)CS2)cc1`, the inhibition was -0.92% (inactive).

As to `Cc1ccc(C(=O)CCNc2ccc(Br)cc2)o1`, the inhibition was -5.24% (inactive).

On to `Cc1ccc(C(=O)CNc2ccc(Br)cc2)cc1`, for which the inhibition was 2.6% (inactive).

Regarding `CC12CCC(C(=O)Nc3cccc4ccccc34)(C1Br)C2(C)C` (centres undefined), the inhibition was 5.17% (inactive).

`CCCCOc1ccc(-c2nc(SCC(N)=O)n[nH]2)cc1`: the inhibition was 48.6% (inactive).

As to `CCOc1ccc(-c2cnc(SCC(N)=O)nc2N)cc1`, the inhibition was 62.7% (inactive).

As for `CCC1(c2ccc(F)cc2)NC(=O)N(CC(=O)N2c3ccccc3NC(=O)C2(C)C)C1=O` (centres undefined), the inhibition is 1.45% (inactive).

Consider `CCOc1ccc(-n2c(Cc3ccccc3)nnc2SCc2c(C)noc2C)cc1`, for which the inhibition is -5.75% (inactive).

Regarding `Oc1ccc(-c2nc3ccc4ccccc4c3c3c2CCC3)cc1O`, the inhibition was -2.27% (inactive).

As to `COc1cc(-c2nc3ccc4ccccc4c3c3c2CCC3)ccc1O`, the inhibition was -4% (inactive).

In the case of `Cc1ccccc1NC(=O)CN1C(=O)NC2(CCc3ccccc32)C1=O` (centres undefined), the inhibition was 8.44% (inactive).

As to `C/C(=N/Nc1ccnc2cc(Cl)ccc12)c1ccc(N)cc1`, the inhibition is -2.9% (inactive).

Regarding `Oc1ccc(Nc2ccnc3cc(Cl)ccc23)cc1`, the inhibition was 7.94% (inactive).

In the case of `Clc1ccc2c(NNc3ccccc3Cl)ccnc2c1`, the inhibition is 64.1% (inactive).

On to `CC/C(=N\Nc1ccnc2cc(Cl)ccc12)c1ccc(O)cc1`, for which the inhibition is 9.75% (inactive).

As to `COc1ccc(OC2C(=O)N(Cc3ccc(F)cc3)C2c2cc(OC)c(OC)c(OC)c2)cc1` (centres undefined), the inhibition is 20.5% (inactive).

Take `COc1ccc(S(=O)(=O)Cc2ccc(C(=O)NC3CCC(C)CC3)o2)cc1` (centres undefined): the inhibition is 1.75% (inactive).

Consider `Cc1ccc(C(=O)CSc2nnc3n2CCCCC3)s1`, for which the inhibition was -7.99% (inactive).

For `COCCCNC(=O)Nc1ccc2c(c1)N(C)C(=O)CS2`, the inhibition is 1.24% (inactive).

In the case of `O=C(CN(CCc1ccccc1)C(=O)CNS(=O)(=O)c1ccc(F)cc1)NCc1ccco1`, the inhibition is 1.92% (inactive).

In the case of `CCCCN1CCNC[C@@H]1c1ccccc1`, the inhibition was -9.81% (inactive).

Turning to `CCOC1OC(=O)C(Cl)=C1Nc1ccc(C)cc1C` (centres undefined), the inhibition was 9.67% (inactive).

Take `CCOC1OC(=O)C(Cl)=C1Nc1cc(C)ccc1C` (centres undefined): the inhibition was -3.33% (inactive).

Consider `Cc1ccc(NC(=O)C2CCN(C(=O)[C@@H]3Cc4ccccc4CN3)CC2)cc1`, for which the inhibition was 9.95% (inactive).

As to `O=C(COC(=O)c1cc2ccccc2oc1=O)Nc1cccc(S(=O)(=O)N2CCCCCC2)c1`, the inhibition was -4.32% (inactive).

With `CCOC(=O)Cc1csc(NC(=O)CSc2nnnn2-c2ccc(F)cc2)n1`, the inhibition is -5.86% (inactive).

Take `CCOC(=O)c1sc(NC(=O)CN2C(=O)NC3(CC(C)CC(C)(C)C3)C2=O)c(C(=O)OCC)c1C` (centres undefined): the inhibition was 5.68% (inactive).

Regarding `CCc1nnc(NC(=O)CN2C(=O)NC3(CC(C)CC(C)(C)C3)C2=O)s1` (centres undefined), the inhibition was -0.6% (inactive).

As for `CSCC[C@H](NC(=O)c1cccc(S(=O)(=O)N2CCN(C)CC2)c1)c1nc2ccccc2[nH]1`, the inhibition is -7.51% (inactive).

With `CC(C(=O)Nc1ccc2c(c1)OCCO2)n1nnc(-c2ccccc2)n1` (centres undefined), the inhibition was 0.15% (inactive).

In the case of `Cc1nc(C)c(CCNC(=O)c2ccccc2Br)s1`, the inhibition is -5.7% (inactive).

The record behind these values is PubChem BioAssay AID449762 (Southern Research Specialized Biocontainment Screening …, 2010).
